From PubChem BioAssay (NCATS)
Where “and” joins values, the source holds several entries; their conditions need not be identical. Equal values may be shown once. Inconclusive results are not listed. Where a call stands in place of a potency, no number is given. A structure can be active in one record and inactive in another. Calls of active or inactive are those of the source. Unless noted, calls follow the shape of the dose curve; as a rule, active = well fitted curve in the direction sought with a large enough effect; inconclusive = small, poorly fitted or top-dose-only effect, or another doubt; inactive = no such curve, though single readings can be large; an effect the other way counts as inactive or inconclusive.

target: Cellular tumor antigen p53 (Homo sapiens) (UniProt P04637); assay: Primary qHTS for small molecule compounds that upregulate eGFP-tagged delta133p53alpha (in C-terminal) cells. (AID 2060324); conditions: NCI-H358 delta133p53alpha-eGFP (C-terminal tag), GFP fluorescence imaging, 24 h; series mostly up to 57.5 µM
Outline: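 NCI-H358 cells with doxycycline-inducible D133p53a-eGFP (C-terminal tag), pre-induced 24 h with 100 ng/ml doxycycline, plated 800/well in doxycycline-free medium and treated 24 h at 37 °C with compound titrations. Cells were then fixed and Hoechst-stained, and GFP intensity was read by laser scanning cytometry.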
Potency is read from the fitted curve at half-maximal effect.

Sequence of Cellular tumor antigen p53 (Homo sapiens) (P04637 whole entry, looked up): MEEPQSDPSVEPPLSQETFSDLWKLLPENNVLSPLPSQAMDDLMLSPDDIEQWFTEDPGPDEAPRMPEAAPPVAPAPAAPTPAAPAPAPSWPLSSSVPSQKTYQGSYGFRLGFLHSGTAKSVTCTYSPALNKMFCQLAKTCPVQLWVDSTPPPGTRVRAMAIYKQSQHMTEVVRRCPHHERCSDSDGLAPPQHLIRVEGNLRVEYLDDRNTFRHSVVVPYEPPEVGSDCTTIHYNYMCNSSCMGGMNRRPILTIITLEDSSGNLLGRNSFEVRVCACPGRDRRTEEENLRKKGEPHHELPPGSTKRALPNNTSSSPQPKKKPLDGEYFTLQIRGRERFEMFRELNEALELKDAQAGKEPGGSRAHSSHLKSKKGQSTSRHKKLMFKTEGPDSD

| Compound | Potency |
| --- | --- |
| CC[C@@]1(O)C(=O)OCc2c1cc1n(c2=O)Cc2cc3ccccc3nc2-1 | 3.79 µM (active) |
| CN(N=O)c1ccc(O)c(O)c1 | inactive |
| CN1CC[C@@]2(C)c3cc(OC(=O)Nc4ccccc4)ccc3N(C)[C@@H]12 | inactive |
| Cc1ncc(CNC(=O)N(CCCl)N=O)c(N)n1 | inactive |
| CN1CC[C@@]2(C)c3cc(O)ccc3N(C)C12 (some centres undefined) | inactive |
| O=[N+]([O-])c1cc(O)c(O)c([N+](=O)[O-])c1 | inactive |
| C[N+]1(C)C2CCC1CC(OC(=O)c1c[nH]c3ccccc13)C2 (centres undefined) | inactive |

target: Aldehyde dehydrogenase, mitochondrial (Homo sapiens) (UniProt P05091); assay: qHTS for Inhibitors of the Aldehyde Dehydrogenase Family (ALDH2) Validation screens (AID 2061302; active = well fitted inhibition curve with a large enough effect; title and protocol of this record describe different tests); conditions: ALDH inhibition qHTS; series mostly up to 42.6 µM

| Compound | Potency |
| --- | --- |
| NCCCP(=O)(O)O | inactive |
| COc1ccc(OC)c(C(O)C(C)N)c1 (centres undefined) | inactive |
| Cc1o[nH]c(=O)c1CC(N)C(=O)O (centres undefined) | inactive |
| N#CC(C#N)=Cc1ccc(O)c(O)c1 | inactive |
| CC[C@@]1(O)C(=O)OCc2c1cc1n(c2=O)Cc2cc3ccccc3nc2-1 | inactive |
| C#CCN[C@H](C)Cc1ccccc1 | inactive |
| CCCN1CCc2cccc3c2[C@H]1Cc1ccc(O)c(O)c1-3 | inactive |
| CCCN(CCC)CCc1ccc(O)c(O)c1 | inactive |
| CN(N=O)c1cc(O)ccc1O | 0.794 µM (active) |
| O=C(O)Cc1cnc[nH]1 | inactive |
| NC(=NCCC[C@H](N)C(=O)O)N[N+](=O)[O-] | inactive |
| CC(=O)[C@H]1CC[C@H]2[C@@H]3CC[C@H]4C[C@H](O)CC[C@]4(C)[C@H]3C(=O)C[C@]12C | inactive |
| O=C(NC1CN2CCC1CC2)c1cc2ccoc2cn1 (centres undefined) | inactive |
| NCCc1ccc(S(=O)(=O)F)cc1 | inactive |
| c1ccc(C2(c3ccccc3)CC2C2=NCCN2)cc1 (centres undefined) | inactive |
| CCn1cnc2c(Nc3cccc(Cl)c3)nc(N[C@@H]3CCCC[C@@H]3N)nc21 | inactive |
| CCCN1CCc2cc(O)cc3c2[C@H]1Cc1ccc(O)c(O)c1-3 | inactive |

| Compound | Potency |
| --- | --- |
| S=C(NC1CCCCC1)N1CCC(c2cnc[nH]2)CC1 | inactive |
| COc1ccc(C(CN(C)C)C2(O)CCCCC2)cc1 (centres undefined) | inactive |
| CN1CCC(c2c[nH]c3ccc(O)cc23)CC1 | inactive |
| COc1ccc2[nH]cc(CCN)c2c1 | inactive |
| [Cl-].[Cl][Pt].[NH2-].[NH2-].c1ccncc1 | inactive |
| CC1(C(=O)O)C2CCC(O2)C1(C)C(=O)O (centres undefined) | inactive |
| c1ccc2cc(CC3=NCCN3)ccc2c1 | inactive |
| CC(O)(CS(=O)(=O)c1ccc(F)cc1)C(=O)Nc1ccc(C#N)c(C(F)(F)F)c1 (centres undefined) | inactive |
| C[C@@H]1O[C@H](C[N+](C)(C)C)C[C@H]1O | inactive |
| C[N+]1(C)CCN(c2ccccc2)CC1 | inactive |
| COc1ccc2c(c1O)-c1cccc3c1[C@@H](C2)N(C)CC3 | inactive |
| CN1CCc2cc(O)cc3c2[C@H]1Cc1ccc(O)c(O)c1-3 | inactive |
| CP(=O)(O)C1=CCNCC1 | inactive |
| C[N+](C)(C)CC#CCOC(=O)Nc1cccc(Cl)c1 | 10 µM (active) |
| COc1ccccc1N1CCNCC1 | inactive |
| Oc1ccc2c3c1O[C@H]1c4[nH]c5ccccc5c4C[C@@]4(O)C(C2)N(CC2CC2)CCC314 (some centres undefined) | inactive |

target: Aldehyde dehydrogenase, mitochondrial (Homo sapiens) (UniProt P05091); assay: qHTS for Inhibitors of the Aldehyde Dehydrogenase Family (ALDH2) Confirmatory screens (AID 2061303; active = well fitted inhibition curve with a large enough effect; title and protocol of this record describe different tests; also: nearly all actives have a fitted effect of over 45% in size); conditions: ALDH inhibition qHTS; series mostly up to 45.4 µM

| Compound | Potency |
| --- | --- |
| CN(N=O)c1cc(O)ccc1O | inactive |
| CN1CC[C@@]2(C)c3cc(OC(=O)Nc4ccccc4)ccc3N(C)[C@@H]12 | inactive |
| Cc1ncc(CNC(=O)N(CCCl)N=O)c(N)n1 | inactive |
| C[N+](C)(C)CC#CCOC(=O)Nc1cccc(Cl)c1 | 10.1 µM (active) |

system: not listed separately; assay: qHTS for Inhibitors of the Aldehyde Dehydrogenase Family (ALDH1A2, ALDH1A3, ALDH2, ALDH3A1) (AID 2061307); conditions: ALDH inhibition qHTS; series mostly up to 50.3 µM; also: nearly all actives have a fitted effect of over 50% in size; as to potency: test system not described further here

| Compound | Potency |
| --- | --- |
| N#CC(C#N)=Cc1ccc(O)c(O)c1 | inactive |
| CN(N=O)c1cc(O)ccc1O | 2.25 µM (active) |
| CN1CC[C@@]2(C)c3cc(OC(=O)Nc4ccccc4)ccc3N(C)[C@@H]12 | 8.96 µM (active) |
| Cc1ncc(CNC(=O)N(CCCl)N=O)c(N)n1 | inactive |
| O=[N+]([O-])c1cc(O)c(O)c([N+](=O)[O-])c1 | inactive |
| CN1CCc2cc(O)cc3c2[C@H]1Cc1ccc(O)c(O)c1-3 | inactive |

target: Retinaldehyde dehydrogenase 3 (Homo sapiens) (UniProt P47895); assay: qHTS for Inhibitors of the Aldehyde Dehydrogenase Family (ALDH1A3) Confirmatory screens (AID 2061311); conditions: ALDH inhibition qHTS; series mostly up to 46 µM; also: nearly all actives have a fitted effect of over 60% in size

| Compound | Potency |
| --- | --- |
| N#CC(C#N)=Cc1ccc(O)c(O)c1 | 0.798 µM (active) |
| CN(N=O)c1ccc(O)c(O)c1 | 12.7 µM (active) |
| CCCN1CCc2cccc3c2[C@H]1Cc1ccc(O)c(O)c1-3 | 22.5 µM (active) |
| CN(N=O)c1cc(O)ccc1O | 0.634 µM (active) |
| CN1CC[C@@]2(C)c3cc(OC(=O)Nc4ccccc4)ccc3N(C)[C@@H]12 | inactive and 7.98 µM (active) |
| Cc1ncc(CNC(=O)N(CCCl)N=O)c(N)n1 | inactive |
| CN1CC[C@@]2(C)c3cc(O)ccc3N(C)C12 (some centres undefined) | 10.1 µM (active) |
| O=[N+]([O-])c1cc(O)c(O)c([N+](=O)[O-])c1 | 10.1 µM (active) |
| CN1CCc2cc(O)cc3c2[C@H]1Cc1ccc(O)c(O)c1-3 | 12.7 µM (active) |

target: Retinaldehyde dehydrogenase 3 (Homo sapiens) (UniProt P47895); assay: qHTS for Inhibitors of the Aldehyde Dehydrogenase Family (ALDH1A3) Validation screen (AID 2061312); conditions: ALDH1A3 enzyme inhibition qHTS validation, fluorescence; series mostly up to 42.4 µM; also: nearly all actives have a fitted effect of over 45% in size

| Compound | Potency |
| --- | --- |
| NCCCP(=O)(O)O | inactive |
| COc1ccc(OC)c(C(O)C(C)N)c1 (centres undefined) | inactive |
| CCCN(CCC)CCc1ccc(O)c(O)c1 | inactive |
| CN(N=O)c1cc(O)ccc1O | 0.282 µM (active) |
| NC(=NCCC[C@H](N)C(=O)O)N[N+](=O)[O-] | inactive |
| CC(=O)[C@H]1CC[C@H]2[C@@H]3CC[C@H]4C[C@H](O)CC[C@]4(C)[C@H]3C(=O)C[C@]12C | inactive |
| c1ccc(C2(c3ccccc3)CC2C2=NCCN2)cc1 (centres undefined) | inactive |
| S=C(NC1CCCCC1)N1CCC(c2cnc[nH]2)CC1 | inactive |
| COc1ccc(C(CN(C)C)C2(O)CCCCC2)cc1 (centres undefined) | inactive |
| C[N+]1(C)C2CCC1CC(OC(=O)c1c[nH]c3ccccc13)C2 (centres undefined) | inactive |
| COc1ccc2[nH]cc(CCN)c2c1 | inactive |
| CC1(C(=O)O)C2CCC(O2)C1(C)C(=O)O (centres undefined) | inactive |
| c1ccc2cc(CC3=NCCN3)ccc2c1 | inactive |
| CC(O)(CS(=O)(=O)c1ccc(F)cc1)C(=O)Nc1ccc(C#N)c(C(F)(F)F)c1 (centres undefined) | inactive |
| CP(=O)(O)C1=CCNCC1 | inactive |
